Reference: PubChem BioAssay AID504329 (Southern Research Specialized Biocontainment Screening …, 2011)
About 1,000 (0.29%) of roughly 340,000 compounds were called active. Rule as the data show it: inconclusive = inhibition above about 27% without an active follow-up result; inactive = below that. Only a sample is shown. Potency and affinity values are given separately.

test: H1N1 influenza NS1A inhibitors, functional cell based assay (AID 504329); settings: percent inhibition, at 12.5 µM, active compounds read high

SMILES | inhibition
Cc1ccccc1CN1CCN(CC(=O)NCc2ccccc2)CC1 | -8.48% (inactive)
COc1ccc(C2CC(=O)Oc3c(C(CCN4CCOCC4)c4cc(OC)c(OC)c(OC)c4)c(OC)cc(OC)c32)cc1 (centres undefined) | -11.8% (inactive)
COc1ccc(C2CC(=O)Oc3c(C(CCN4CCN(c5ccccc5)CC4)c4ccc(N(C)C)cc4)c(OC)cc(OC)c32)cc1 (centres undefined) | 16.5% (inactive)
COc1ccc(C(CCN2CCCC(C)C2)c2c(OC)cc(OC)c3c2OC(=O)CC3c2cc(OC)c(OC)c(OC)c2)cc1 (centres undefined) | -7.41% (inactive)
COc1cc(C2CC(=O)Oc3c(C(CCN4CCN(c5ccccc5)CC4)c4ccc(N(C)C)cc4)c(OC)cc(OC)c32)cc(OC)c1OC (centres undefined) | 18% (inactive)
COc1cc(C2CC(=O)Oc3c(C(CCN4CCOCC4)c4ccc(N(C)C)cc4)c(OC)cc(OC)c32)cc(OC)c1OC (centres undefined) | 19.5% (inactive)
COc1cc(C(CCN2CCOCC2)c2c(OC)cc(OC)c3c2OC(=O)CC3c2ccc(N(C)C)cc2)cc(OC)c1OC (centres undefined) | 13.9% (inactive)
Cc1ccc(S(=O)(=O)NC(C)C(=O)Nc2ccc(C(N)=O)cc2)cc1 (centres undefined) | 7.11% (inactive)
CN1C(=O)/C(=C\c2ccncc2)SC1=Nc1ccccc1 | 2.83% (inactive)
CC(CCc1ccccc1)NC(=O)c1ccco1 (centres undefined) | 18.9% (inactive)
COc1ccc(N=c2oc3c(OC)cccc3cc2C(=O)NCc2ccco2)c(OC)c1 | 10.4% (inactive)
CCOc1ccccc1N(C(=O)c1snc(C(N)=O)c1N)C(C(=O)NCc1ccccc1)c1ccc(O)cc1 (centres undefined) | 11.4% (inactive)
CCOc1cc(/C=N/NC(=O)c2cccc([N+](=O)[O-])c2)ccc1OS(=O)(=O)c1ccccc1 | -5.88% (inactive)
OCCC1CN(C2CSCCSC2)CCN1Cc1ccccc1 (centres undefined) | -6.56% (inactive)
CN1CCN(c2ccc(CNS(=O)(=O)c3ccc(F)cc3Cl)cc2)CC1 | -10.3% (inactive)
Cc1nc(SCC(=O)NCc2ccccc2)c2c(=O)n(C)c(=O)n(C)c2n1 | -13.1% (inactive)
Cc1ncc(CO)c(/C=N/NC(=O)c2ccccc2Br)c1O | 18.5% (inactive)
COc1ccc(C(=O)N/N=C/c2c(CO)cnc(C)c2O)cc1 | 21.8% (inactive)
COc1ccccc1NS(=O)(=O)c1cccc(C(=O)N/N=C/c2c(CO)cnc(C)c2O)c1 | 17.7% (inactive)
O=C(N/N=C/c1ccccn1)c1cccc(S(=O)(=O)N2CCCC2)c1 | -3% (inactive)
Cc1ncc(CO)c(/C=N/NC(=O)c2ccc(O)cc2)c1O | 15.5% (inactive)
Cc1ncc(CO)c(/C=N/NC(=O)c2ccoc2C)c1O | 7.34% (inactive)
CC(C)C(NC(=O)C1CC(=O)N(Cc2ccccc2)C1)c1nc2ccccc2[nH]1 (centres undefined) | -13.6% (inactive)
O=C(c1cc2ccccc2c(=O)o1)N1CCCCCC1 | -12.3% (inactive)
Cc1cc(N2CCOCC2)ccc1/C=C1\NC(=O)N(Cc2ccccc2F)C1=O | -4.62% (inactive)

SMILES | inhibition
CC(=O)Nc1nc(CCl)cs1 | -0.43% (inactive)
NS(=O)(=O)c1ccc(N=Nc2c(O)ccc3ccccc23)cc1 | 7.02% (inactive)
Oc1ccc(N=Nc2ccc3ccccc3c2)cc1 | 3.88% (inactive)
O=S(=O)(O)c1cccc(N=Nc2c(O)ccc3ccccc23)c1 | 22.8% (inactive)
Cn1c(O)c(N=Nc2ccc(F)cc2)c2ccccc21 | -0.89% (inactive)
O=C(O)c1cc(N=Nc2c(O)ccc3ccccc23)cc(C(=O)O)c1 | 13.6% (inactive)
Oc1[nH]c2ccccc2c1N=Nc1ccccc1F | -4.52% (inactive)
NS(=O)(=O)c1ccc(N=Nc2c(O)c(C(=O)O)cc3ccccc23)cc1 | 14% (inactive)
O=C(O)c1cc2ccccc2c(N=Nc2cccnc2)c1O | 16.2% (inactive)
Cc1ccccc1C(=O)N=c1sccn1C | -5.97% (inactive)
O=C(NC1CCCCC1)c1c(O)nc2sccn2c1=O | 0.11% (inactive)
O=C(COc1ccccc1Cl)Nc1ccccc1C(=O)Nc1cccc(C(=O)O)c1 | 1.12% (inactive)
COc1ccc(-c2cc(C(=O)Nc3cccc(S(=O)(=O)NCc4ccco4)c3)c3ccccc3n2)cc1OC | -2.45% (inactive)
COc1ccccc1C(=O)N/C(=C\c1ccc(Br)cc1)C(=O)NCCO | -1.68% (inactive)
COC(=O)N/N=C(\C)c1ccc(C)c([N+](=O)[O-])c1 | 2.68% (inactive)
CCC(CC)C(=O)Nc1nnc(S(=O)(=O)Nc2ccccc2C)s1 | -5.98% (inactive)
O=C(COc1ccccc1)NCC(=O)N/N=C/c1ccco1 | 8.38% (inactive)
O=C(Nc1ccccc1N1CCOCC1)c1cccc(Oc2ccccc2)c1 | 5.8% (inactive)
Oc1[nH]c2ccccc2c1N=Nc1ccccn1 | -23.1% (inactive)
CCCCn1c(O)c(N=Nc2ccccn2)c2ccccc21 | -1.48% (inactive)
CN(C)S(=O)(=O)c1ccc(Cl)c(C(=O)NNC(=O)Cc2nc3ccccc3n2C)c1 | -3.93% (inactive)
CCO/C=C1/C(=O)N(c2ccc(OC)cc2)C(=O)c2ccccc21 | 1.21% (inactive)
CCO/C=C1\C(=O)N(c2ccccc2)C(=O)c2ccccc21 | 4.03% (inactive)
CCOc1ccc(N2C(=O)c3ccccc3C2=O)cc1 | 5.19% (inactive)
Cc1cc(C)nc(NS(=O)(=O)c2ccc(N3C(=O)c4ccccc4C3=O)cc2)n1 | -5.14% (inactive)

SMILES | inhibition
Cc1[nH]c2ccccc2c1C(=O)C(=O)N1CCCc2ccccc21 | -5.75% (inactive)
Nc1ccc(N(CCO)CCO)cc1 | 11.7% (inactive)
Cc1cc(N(CCO)CCO)ccc1C(c1ccc(N(CCO)CCO)cc1C)c1ccccc1Cl | 19.6% (inactive)
O=C1CCC(C(=O)N2CCSCC2)CN1CCc1ccccc1 (centres undefined) | 5.31% (inactive)
CCOC(=O)C1=C(Cc2ccc(Cl)cc2)C(=O)c2ccccc2C1=O | 21.1% (inactive)
CCOC(=O)C1=C(Cc2ccc(F)cc2)C(=O)c2ccccc2C1=O | 19.2% (inactive)
N#Cc1c(N)nc2c(c1-c1ccc(F)cc1)CCC2 | 0.84% (inactive)
C[C@H](C(=O)NCc1ccccc1)C(=O)c1ccccc1 | 8.83% (inactive)
COc1ccc(-c2csc(N(CCc3ccc(OC)c(OC)c3)C(=O)COc3ccccc3)n2)cc1 | 1.44% (inactive)
CC(C)CCn1nnnc1C(c1ccc(F)cc1)N1CCC(C(N)=O)CC1 (centres undefined) | -2.77% (inactive)
CC(=O)c1ccc(-c2ccccc2)cc1 | 7.71% (inactive)
O=C(NCc1cccs1)C1CCN(c2nccs2)CC1 | 5.59% (inactive)
COc1cc(/C=N/NC(=S)Nc2cccc(C(=O)O)c2)ccc1O | -4% (inactive)
COc1ccc(/C=N\NC(=O)C2=NNC(=O)C2C)cc1 (centres undefined) | 3.13% (inactive)
O=C(N/N=C/c1ccccc1)c1cc[n+]([O-])cc1 | -4.01% (inactive)
COc1cc(OC)c([N+](=O)[O-])cc1/C=N/NC(=O)c1ccncc1 | 1.29% (inactive)
COc1cc(/C=N/NC(=O)C2=NNC(=O)C2C)ccc1O (centres undefined) | -32.2% (inactive)
COc1cc(/C=N/NC(=S)Nc2cccc(C(=O)O)c2)cc(OC)c1OC | -7.56% (inactive)
COc1cc(/C=N/NC(=O)c2ccncc2)c([N+](=O)[O-])cc1OC | -2.25% (inactive)
O=C(N/N=C/c1ccc(Br)cc1)c1cc[n+]([O-])cc1 | 6.04% (inactive)
CC(NC(=O)c1ccc(NC(=O)CC2SC(N3CCCC3)=NC2=O)cc1)c1ccccc1 (centres undefined) | -7.82% (inactive)
O=S(=O)(c1ccc(S(=O)(=O)N2CCOCC2)cc1)N1CCCC1 | 4.18% (inactive)
CCCCC(=O)N(c1ccc(C(=O)O)cc1)c1nc(-c2ccc(Cl)cc2)c(CC)s1 | -4.2% (inactive)
O=C(NC1CCCCC1)C1CC(=O)N(Cc2ccccc2)C1 (centres undefined) | -1.57% (inactive)
C[N+](C)(C)C(Cc1ccccc1)C(=O)[O-] (centres undefined) | -4.58% (inactive)

SMILES | inhibition
O=C(O)c1cccc(NC(=S)N/N=C/c2cccc(O)c2)c1 | 2.28% (inactive)
COc1cccc(/C=N/NC(=O)C[n+]2ccccc2)c1OC | 0.86% (inactive)
CCOc1cc(Br)cc(/C=N/NC(=O)c2cccnc2)c1O | 15.9% (inactive)
CCOc1cc(/C=N/NC(=O)c2cccnc2)ccc1O | 11.3% (inactive)
COc1ccccc1/C=N/NC(=O)C(=O)NCc1cccnc1 | -1.04% (inactive)
O=C(O)c1cccc(NC(=S)N/N=C/c2cccnc2)c1 | 4.47% (inactive)
COc1cccc(/C=N/NC(=O)C(=O)NCc2cccnc2)c1OC | -5.14% (inactive)
COc1cc(OC)c(OC)cc1/C=N/NC(=O)C[n+]1ccccc1 | -11.7% (inactive)
CCOc1ccc(NS(=O)(=O)c2cccc(C(=O)NCC3(N(C)C)CCCCC3)c2)cc1 | 0.36% (inactive)
Cc1cc2nc(-c3ccc[nH]c3=O)n(Cc3ccc(F)cc3)c2cc1C | 1.86% (inactive)
COc1cccc(CNC(=O)COC(=O)C23CC4CC(CC(Cl)(C4)C2)C3)c1 | -9.8% (inactive)
O=C(CN(Cc1ccccc1Cl)C(=O)c1ccc(CN2CCOCC2)o1)NCc1ccccc1 | 1.95% (inactive)
O=c1c2ccccc2nc(SCCN2CCCCC2)n1CCc1ccccc1 | 6.75% (inactive)
CC/C(C)=N/N1C(=O)c2ccccc2NC1(C)CC (centres undefined) | 5.09% (inactive)
O=C(CCc1c[nH]c2ccccc12)NCC1CCCO1 (centres undefined) | -2.9% (inactive)
O=C(Cn1c(-c2ccccc2)noc1=O)Nc1ccc(S(=O)(=O)N2CCOCC2)cc1 | 2.21% (inactive)
O=C(N/N=C/c1ccccc1Cl)c1ccncc1 | 2.1% (inactive)
O=C(N/N=C/c1ccccc1C(=O)O)c1ccncc1 | -0.84% (inactive)
O=C(CNC(=O)c1ccncc1)N/N=C/c1ccc(O)cc1O | 9.53% (inactive)
Cc1nonc1C(=O)N/N=C/c1ccc(O)c(O)c1 | -5.97% (inactive)
COc1cccc(/C=N/NC(=O)CNC(=O)c2ccncc2)c1O | 10.4% (inactive)
O=C(N/N=C/c1ccc(O)cc1)c1ccncc1 | -6.99% (inactive)
COc1ccccc1C=NNC(=O)c1ccncc1 | -14.4% (inactive)
Cc1nonc1C(=O)N/N=C/c1cccc(O)c1 | -4.77% (inactive)
